DT40 TDP1 no CPT: qHTS for Inhibitors of human tyrosyl-DNA phosphodiesterase 1 (TDP1): qHTS in cells in absence of CPT. hit rate 15% among 420,000. AID 686978, 2013. DT40 Tdp1-/- hTDP1 cells, no CPT, ATP luminescence, 48 h. Potency, µM (highest dose often 46.2 µM), for inactives: top-dose activity change, negative = growth inhibition, hits mostly inhibitors; note: nearly all actives have a fitted effect of over 55% in size
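Luminescent ATP content (CellTiter-Glo) served as the growth readout. Knockout chicken DT40 cells expressing human TDP1 were exposed to compounds without camptothecin for a minimum 48 hr at 37 °C.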
KB-3-1 cytotox: qHTS assay for MDR1-selective chemotherapeutics: Primary screen using the parental adenocarcinoma cell KB-3-1 | Potency, µM (doses to about 46.1 µM), actives largely listed as cytotoxic | hit rate 1.4% among 400,000 | KB-3-1 viability, CellTiter-Glo ATP luminescence, 72 h; note: nearly all actives have a fitted effect of over 60% in size
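Parental KB-3-1 viability, qHTS format: 72 h compound exposure, 37 °C; CellTiter-Glo; media-only wells and DMSO plates as controls; concentration-effect fits on corrected data.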
TDP1 cell CPT: qHTS for Inhibitors of human tyrosyl-DNA phosphodiesterase 1 (TDP1): qHTS in cells in presence of CPT | chicken DT40 Tdp1-/-;hTDP1 cells + 20 nM CPT, ATP luminescence, 48 h | Potency, µM (highest dose often 46.2 µM), for inactives: at the top dose activity change, negative = growth inhibition, usual class: inhibitors | hit rate 12% among 420,000 | AID 686979, 2013; note: nearly all actives have a fitted effect of over 55% in size
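Cell growth measured by CellTiter-Glo luminescence after a minimum 48 h, 37 C compound exposure with 20 nM CPT in Tdp1-knockout DT40 cells stably expressing hTDP1, seeded 400/well; qHTS titration format.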
HT1080 IDH1KD tx: qHTS for induction of synthetic lethality in tumor cells producing 2HG: qHTS for the HT-1080-IDH1KD cell line; HT-1080 IDH1 knockdown viability, ATP luminescence, 48 h; Potency, µM (doses to about 46.1 µM), without a hit: top-dose activity, negative = toxicity, most hits filed as cytotoxic; hit rate 2% among 360,000; AID 686971, 2013;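 note: 0% = DMSO wells and -100% = cell-free medium wells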
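Viability of IDH1-knockdown HT-1080 fibrosarcoma cells was assessed by CellTiter-Glo after 48 h at 37 °C with titrated compound; concentration-effect curves were classified by fit quality and response size.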
KB-V1 MDR tox: qHTS assay for MDR1-selective chemotherapeutics: Primary screen using the drug-selected MDR subline cells KB-V1; KB-V1 MDR cells viability, CellTiter-Glo, 72 h; Potency, µM (series often up to 46.1 µM), usual class: cytotoxic; hit rate 3.4% among 400,000; AID 1347076, 2019; note: nearly all actives have a fitted effect of over 60% in size
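KB-V1 MDR subline cells in DMEM (phenol-red free, 10% FBS) exposed to compounds in qHTS concentration series for 72 h at 37 degrees C. Viability read by CellTiter-Glo luminescence; concentration-effect curves fitted after normalization and correction.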
HT1080NT lethal: qHTS for induction of synthetic lethality in tumor cells producing 2HG: qHTS for the HT-1080-NT fibrosarcoma cell line. HT-1080-NT fibrosarcoma viability, CellTiter-Glo ATP luminescence, 48 h. Potency, µM (doses to about 46.1 µM), for the others: top-dose activity, negative = less viability, usual class: cytotoxic. hit rate 1.6% among 360,000;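 note: NT is the 2HG producing partner of a matched IDH1 knockdown line; 0% = DMSO-treated cells and -100% = media-only wells without cells; nearly all actives have a fitted effect of over 55% in size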
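A 48-hour cytotoxicity screen used HT-1080-NT cells plated 2 hours before compound delivery. ATP-based CellTiter-Glo luminescence measured viability, normalized to DMSO and no-cell controls.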
An asterisk follows results filed as active; i = inactive; u = inconclusive; x = not tested or not shown. Most compounds without a hit are left out; they make up all but 19% or so of the library. Calls come from the whole dose curve; as a rule, active = well fitted curve in the direction sought with a large enough effect; inconclusive = small, poorly fitted or top-dose-only effect, or another doubt; inactive = no such curve, though single readings can be large; an effect the other way counts as inactive or inconclusive. Unless noted, % is set by controls: 0 for no effect and ±100 for the full control effect; potency is the fitted concentration of half-maximal effect.

SMILES	DT40 TDP1 no CPT	KB-3-1 cytotox	TDP1 cell CPT	HT1080 IDH1KD tx	KB-V1 MDR tox	HT1080NT lethal
CCN1CCN(c2cc(C(C)C)nc3c(-c4ccccc4)c(C)nn23)CC1	20.6µM*	i	11.6µM*	16.4µM*	u	u
Cc1ccc(-c2noc(-c3nnn(CC(=O)Nc4cc(C)cc(C)c4)c3N)n2)cc1	1.46µM*	x	1.3µM*	x	x	x
Cn1c(C(=O)NCCCN2CCCCCC2)cc2c(=O)n(C)c3ccccc3c21	u	i	18.4µM*	3.4%	i	4.6%
CCc1ccc(CNC(=O)CCCN2C(=O)c3cccnc3Oc3ccc(Cl)cc32)cc1	18.4µM*	i	20.6µM*	x	i	x
O=C(NCc1ccc(F)cc1)c1cc2c(s1)CS(=O)(=O)C2	3.5%	i	-8.0%	5.2%	i	2.4%
O=C(O)CSc1c(Cl)c(=O)oc2ccc(Cl)cc12	1.5%	i	-5.2%	-1.7%	i	4.6%
Clc1ccc(SCNc2ccccc2Cl)cc1	u	i	9.2µM*	-4.5%	i	0.6%
Cc1cccc(C)c1NC(=O)CN1CCN(C(=O)c2ccc(OCc3cn4ccccc4n3)cc2)CC1	u	i	-25.0%	1.5%	i	7.8%
CCOC(=O)c1c(S(=O)(=O)N2CCC(C(=O)NCc3cccc(C)c3)CC2)c(C)n(C)c1C	-13.9%	i	0.0%	x	i	x
O=Nc1ccc(/C=C/c2ccnc3ccccc23)cc1	8.91µM*	i	15.8µM*	x	i	x
COC1C=COC2(C)Oc3c(C)c(O)c4c(O)c(c(CN5CCN(C)CC5)c(O)c4c3C2=O)NC(=O)C(C)=CC=CC(C)C(O)C(C)C(O)C(C)C(OC(C)=O)C1C (stereo unspecified)	20.6µM*	i	23.1µM*	12.4%	i	3.9%
Cc1ccc(C)c(S(=O)(=O)N2CCN(C(=O)CCc3c[nH]c4ccccc34)CC2)c1	-21.8%	u	-5.2%	2.1%	i	0.7%
C(=C\c1ccccc1)/CN1CCN(C(c2nnnn2Cc2ccccc2)C2CC2)CC1 (stereo unspecified)	16.4µM*	i	16.4µM*	u	u	18.4µM*
COC(=O)[C@H]1C[C@@]2(O)CN(S(=O)(=O)c3ccc(C)cc3)C[C@@]2(OC(=O)NC2CC2)C[C@H]1C(=O)OC	-27.3%	i	4.4%	-2.5%	i	11.9%
COc1ccc(OC)c(NC(=O)C2(C)CCN2C(C)C)c1 (stereo unspecified)	-21.8%	i	-18.5%	14.6%	i	u
COC(=O)c1ccc(CSc2c(C(C)C)cnc3c2c(=O)n(C)c(=O)n3C)cc1	23.1µM*	x	u	x	x	x
C(=C\c1ccccc1)/CN1CCN(C(c2ccnc3ccccc23)c2nnnn2C2CCCC2)CC1 (stereo unspecified)	14.6µM*	i	u	u	14.6µM*	-29.0%
CC1(Cc2ccccc2Cl)C(=O)Nc2c(Cl)cccc21 (stereo unspecified)	u	i	29.1µM*	-1.1%	i	23.6%
COC(=O)C1=C(C)NC(=O)NC1c1cn(-c2ccccc2)nc1-c1ccc(OC)c(Br)c1 (stereo unspecified)	u	i	-24.8%	x	i	x
CSc1ccc(CN2CCCC(N3CCN(c4ccccc4)CC3)C2)cc1 (stereo unspecified)	u	u	u	-1.2%	i	-7.7%
COc1ccc(N2CCN(C(=O)C3CCCN(c4ncnc5c4nc4n5CCCCC4)C3)CC2)cc1 (stereo unspecified)	16.4µM*	i	20.6µM*	-8.9%	u	-17.6%
COc1ccc(NC(=O)Cn2ccn(-c3ccc(C)c(C)c3)c(=O)c2=O)cc1Cl	-7.2%	x	-9.9%	x	x	x
O=C(NN=Cc1ccc2c(c1)OCO2)c1ccccc1	-21.9%	u	-21.9%	u	i	-20.2%
Cc1ccc(CN2C(=O)C(=O)c3cc(Br)cc(C)c32)cc1	1.46µM*	u	2.31µM*	x	u	x
COC(=O)C(Cc1ccc(OC(=O)c2ccc(C(F)(F)F)cc2)cc1)N1Cc2ccccc2C1=O (stereo unspecified)	18.4µM*	i	16.4µM*	-24.7%	i	-4.7%
SMILES	DT40 TDP1 no CPT	KB-3-1 cytotox	TDP1 cell CPT	HT1080 IDH1KD tx	KB-V1 MDR tox	HT1080NT lethal
CC(=O)C1CCC2C(CCC3=CC(=O)CCC32)C1 (stereo unspecified)	u	u	-0.7%	6.2%	u	7.5%
Cc1c(NC(=O)c2cc([N+](=O)[O-])ccc2N2CCOCC2)cccc1-c1nc2ccccc2o1	25.9µM*	u	u	x	i	x
O=C1c2cc([N+](=O)[O-])cc3cc([N+](=O)[O-])cc(c23)C(=O)N1c1ccccn1	18.4µM*	i	20.6µM*	-14.6%	i	-3.0%
Cc1ccc(OCc2cc(C(=O)N3CCN(C4CCCC4)CC3)no2)cc1C	-24.5%	i	-24.5%	3.2%	u	1.9%
Cc1ccc(C)c(N2CCN(C(=O)c3cnc4c(-c5ccccc5)c(C)nn4c3C)CC2)c1	u	i	25.9µM*	x	i	x
Cc1oc2ncn(CC(C)C)c(=O)c2c1C(=O)NC(C)c1ccccc1 (stereo unspecified)	20.6µM*	i	20.6µM*	x	u	x
COc1ccc(S(=O)(=O)Nc2ccc(F)cc2F)cc1C(=O)N1CCOCC1	-0.9%	u	1.3%	14.3%	i	2.1%
COC(=O)C1=C(C)N(c2ccc(OC)cc2)C(C)=C(C(=O)OC)C1c1ccccc1	20.6µM*	i	u	-9.7%	u	u
CCCc1nc2oc3c(NCCCN(C)C)ncnc3c2c2c1CCCC2	u	i	u	u	u	-24.1%
Cc1cccc(OC(=O)CSc2nnc(CNC(=O)c3ccccc3)o2)c1C	-7.7%	i	-10.5%	x	i	x
O=C(c1ccc(Cn2c(=S)[nH]c3ccc(Br)cc3c2=O)cc1)N1CCN(C2CCCCC2)CC1	u	u	u	4.8%	18.4µM*	0.2%
Nc1ccc2nc(-c3ccc(O)cc3)sc2c1	20.6µM*	u	20.6µM*	x	i	x
Cc1cc(OCc2cc(C(=O)NC(C)c3cnn(C)c3)no2)cc(C)c1Cl (stereo unspecified)	16.4µM*	i	18.4µM*	-3.2%	u	-3.8%
N#Cc1ccccc1COC(=O)c1cccc(S(=O)(=O)N2CCCC2)c1	7.6%	i	11.6%	-7.2%	i	-1.5%

Screens from PubChem BioAssay.
